# Compound activity as filed in PubChem BioAssay.
# p53 reactivation = re-activators of mutant p53. H1299 p53-A138V BP100-luciferase reporter, luminescence, 24 h. AID 504706. Potency, µM (highest dose often 92.2 µM), for inactives: at the top dose activity change, positive = activation, usual class: activators. 320,000 compounds, 0.063% hits; note: potency is the fitted concentration of half-maximal effect; % of control where 0% means no effect; nearly all actives have a fitted effect of over 45% in size
#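 p53-null H1299 cells stably carrying temperature-sensitive p53-A138V and a BP100-luciferase reporter were pinned with compounds (4-point, 1:5 series) and held 24 hrs at 37 deg C. Luminescence was read 10 min after detection reagent.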
# BRCA1 expr up = BRCA1 expression activation; 380,000 compounds, 1.1% hits; AID 624202; Potency, µM (highest dose often 46.1 µM), inactives show at the highest dose activation, usual class: activators; MCF7-BRCA1-FFLuc reporter, luminescence, 48 h; response scale: scaled: vehicle 0%, 10 µM genistein 100%; note: potency is the fitted concentration of half-maximal effect; nearly all actives have a fitted effect of over 80% in size
#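 Quantitative HTS in MCF7 cells stably reporting BRCA1 expression via firefly luciferase. Compound treatment lasts 48 h at 37 °C in phenol-red free MEM. Activation is expressed relative to genistein at 10 microM and DMSO.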
# Mito fusion act = blocks mitochondrial division or promotes mitochondrial fusion. S. cerevisiae fusion-defective mutant growth rescue, CellTiterGlo 48 h. Potency, µM (titrated, usually from 46.1 µM), for the others: at the highest dose growth rescue (activation), usual class: activators. 320,000 compounds, 0.23% hits; note: potency is the fitted concentration of half-maximal effect; % of control where 0% means no effect; nearly all actives have a fitted effect of over 45% in size
#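 Luminescent cell viability in 1536-well qHTS format served as the measure of rescued growth in ts fusion-mutant S. cerevisiae cultured on non-fermentable YPEG for 48 hours at 37C.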
# IL-2 act = IL-2 activation. IL-2 activation reporter assay, cell-based qHTS; stimulated with anti-CD3/CD4/CD28 beads; in transgenic mouse T cells. activation, % (series mostly up to about 46 µM). 360,000 compounds, 0.065% hits; in the data active = activation above about 50%; inconclusive = mostly about 30% to 49%; note: 0% is about no effect
#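 Screening format: compound pinned onto unstimulated transgenic mouse T cells, 60 min incubation, then anti-CD3/anti-CD4/anti-CD28 bead stimulation for 18 hours at 37 degrees C, followed by EGFP and DsRed detection.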
# TCR activator = activators of T cell receptors. primary human leukocytes, anti-CD3, IL-2 HTRF, 48 h. Potency, µM (doses to about 9.22 µM), for inactives: top-dose activation of IL-2 secretion, actives largely listed as activators. 330,000 tested, under 10 active; note: % of control where 0% means no effect
#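 IL-2 produced over 48 hr by a-CD3 bead-stimulated primary human leukocytes exposed to compounds was detected with a homogeneous time-resolved FRET immunoassay, 665nm acceptor signal after 320nm excitation.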
# Starred values were filed as active, the others as inactive; ? = inconclusive; . = no result shown; ! = not active in a repeat; [ ] = remark or other dose. Sampled rows, rich in hits. Any-hit rate of the full collection: about 1.3%. Unless noted, calls come from the whole dose curve; as a rule, active = well fitted curve in the direction sought with a large enough effect; inconclusive = small, poorly fitted or top-dose-only effect, or another doubt; inactive = no such curve, though single readings can be large; an effect the other way counts as inactive or inconclusive.
SMILES,p53 reactivation,BRCA1 expr up,Mito fusion act,IL-2 act,TCR activator
Cc1ccsc1/C=N\NC(=O)c1cc(C(C)(C)C)[nH]n1,4.0%,5.01µM*,2.4%,1.3,-6.4%
CN(C)c1ccc(C(=O)OCc2ccccc2)cc1,?,?,0.8%,0.2,-4.9%
Fc1ccc(Cc2cn3cc(-c4ccc(Cl)cc4)nc3s2)cc1,.,0.891µM*,.,.,.
Nc1nnc(-c2cc3ccccc3oc2=O)s1,7.9%,7.94µM*,-2.4%,0.6,-9.1%
O=C(Nc1nccs1)c1ccc2c(c1)OCO2,?,8.91µM*,-22.3%,6.2,-54.0%
O=C(Cc1cn2ccsc2n1)OCc1ccccc1,12.8%,31.8%,-6.8%,0.3,0.4%
CC(=O)c1cccc(NC(=S)NC(=O)c2ccc(C)cc2)c1,?,7.94µM*,-0.6%,4.7,-0.4%
CCc1ccccc1NC(=O)/C(C#N)=C\c1ccc(Sc2ccccc2)o1,4.1%,4.5%,1.6%,1.0,-2.0%
COC(=O)c1cccc(-n2c(C)cc(/C=C3\SC(=O)NC3=O)c2C)c1,.,10µM*,.,-2.1,.
CCCN(CCC)C(=O)Cn1c(=O)n(-c2ccc(CC)cc2)c(=O)c2c3c(sc21)CCC3,.,2.7%,.,.,.
Cc1cc([N+](=O)[O-])ccc1NC(=O)c1cc2ccccc2o1,.,7.94µM*,2.1%,0.2,.
CCn1ccc2cc(S(=O)(=O)N3CCCN(C(=O)NCCOC)CC3)ccc21,.,9.1%,.,.,.
CCOc1ncccc1C(=O)OCc1ccc(C(=O)OC)cc1,?,?,3.7%,0.6,3.2%[46.1 µM]
COc1cc2nc(C#N)nc(N)c2cc1OC,.,-25.9%,.,.,.
Cc1ccc(C2=Nc3cccnc3C(c3ccccc3)=NN2)cc1,12.4%,6.31µM*,-2.8%,-0.2,7.3%
COC(=O)COc1ccc2c(=O)c(-c3ccccc3)coc2c1,-0.5%,-22.2%,-2.6%,-0.2,-1.5%
CC(C)Oc1ccc2c(=O)c(-c3ccccc3)coc2c1,32.0%,?,25.1µM*!,-0.5,5.5%
CCc1ccc(C(=O)Cc2cc3cccc(OC)c3oc2=O)cc1,13.2%,11.2µM*,-2.6%,-0.6,-0.7%
O=C(Cc1cccs1)Nc1ccc(-c2nc3ccccc3[nH]2)cc1,19.0%,5.62µM*,-0.9%,-0.2,0.9%
Cn1ncc(N=Cc2c(O)ccc3ccccc23)c1C(=O)Nc1cccc(Cl)c1,2.3%,-12.7%,5.9%,247.0*,6.9%
O=C(CSc1nc2ccccc2c(=O)n1NC(=O)c1ccccc1)c1ccccc1,?,82.0%,12.0%,-0.4,0.1%
CC(C)C[C@@H](CSc1ccc(Br)cc1)N1CCN(C)CCC1=O,14.1%,10µM*,-41.5%,-0.6,4.2%
CC(C)c1ccc(N2C=Nc3ccc(C(C)C)cc3C2)cc1,4.6%,-1.0%,2.7%,-2.4,-0.5%
Cc1ccc(CONC(=O)c2ccc(C)cc2)cc1,?,?,-3.1%,-0.7,5.3%
CC1(C)CC(=O)C(C2C3=C(CC(C)(C)CC3=O)Oc3ccc4ccccc4c32)C(=O)C1 (stereo not given),?,7.94µM*,-1.1%,-0.3,-3.4%
SMILES,p53 reactivation,BRCA1 expr up,Mito fusion act,IL-2 act,TCR activator
Cc1ccnc(NC(=O)CCCc2ccccc2)c1,?,11.2µM*,1.6%,0.3,-1.5%[46.1 µM]
Nc1ccc(/C=C/c2nccc3ccccc23)cc1,.,-40.1%,.,.,.
Cc1ccc2c(c1)N(S(=O)(=O)c1ccc(CN3C(=O)c4cccnc4C3=O)s1)CCO2,3.6%,0.0%,1.2%,-1.8,10.0%
COc1ccc(/C=N/N2CCOCC2)cc1OCc1ccccc1,-1.9%,-32.2%,-8.8%,0.6,4.7%
Cc1ccc(S(=O)(=O)N2CCN(c3nc(Nc4ccccc4O)nc4ccccc34)CC2)cc1,.,26.6%,.,.,.
c1ccc(CNc2ncnc3c2ncn3C2CCCCO2)cc1 (stereo not given),?,12.6µM*,-2.0%,1.3,3.5%
COc1ccc2c(CNCCc3ccccc3OC)c(C(=O)O)n(Cc3ccc(F)cc3Cl)c2c1,.,-37.6%,.,.,.
CCOc1ccc2nc(N3CCOCC3)nc(C)c2c1,?,4.47µM*,-2.0%,-0.5,-5.9%
N/C(=N\OC(=O)/C=C/c1ccccc1)c1ccccc1,?,7.08µM*,-4.4%,-0.5,7.2%
COc1ccc(CNC(=O)Nc2ccccc2)cc1,13.5%,?,-6.3%,-5.1,-1.6%
O=C(/C=C/c1ccc(OCCCF)cc1)N1CCOCC1,12.7%,10µM*,-6.5%,-0.9,2.7%
COc1cccc(NC(=O)CSc2nc3ccc(NC(=O)c4ccco4)cc3s2)c1,.,15.9%,.,.,.
COc1ccc(N2CCN(C(c3ccc(C)cc3)c3nnnn3C(C)(C)C)CC2)cc1 (stereo not given),.,4.6%,.,.,.
O=C(CCSCc1ccccc1F)N1CCN(c2ccccn2)CC1,22.8%,10µM*,11.7%,-3.2,-8.9%
COc1ccc(-c2cc(-c3ccccc3)nc3c2COc2ccc(F)cc2-3)cc1,.,4.8%,.,.,.
CCN(CC)c1ccc(/C=C(/C#N)C(=O)NCc2ccccc2)o1,27.1%,10µM*,13.0%,29.5,4.5%[46.1 µM]
CC(Sc1nc2ccccc2c(=O)n1C)C(=O)Nc1ccc2c(c1)OCCO2 (stereo not given),0.9%,-17.1%,-0.3%,-0.4,0.2%
COC(=O)C(NC(=O)CCc1nnc2ccc(N3CCCCC3)nn12)C(C)C (stereo not given),?,11.2µM*,3.8%,-1.1,4.3%
O=C(/C=C/c1cccs1)Nc1nncs1,11.3%,69.2%,-2.1%,-2.7,10.1%
Cc1ccc(Nc2nnns2)cc1,-0.2%,-13.2%,-0.4%,-0.8,7.5%
C/C(=N\Nc1ncc(Cl)cc1Cl)c1ccc(OC(F)F)cc1,?,37.2%,-1.1%,-1.0,5.0%[46.1 µM]
